# From PubChem BioAssay (NCI)
# This is part of a sample that, as a whole, favours compounds with a hit. Of some 83,000 tested, about 20% had one in any assay.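 Cell lines were cultured in 96-well plates, exposed to a single compound concentration, and assessed for percent growth 48 hours later.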 Unmarked numbers belong to inactive results. Active and inactive are the calls of the source. How the source made its calls: active means growth percent below 10; inactive means the rest.
# Legend:
# Test in all cases: NCI-60 one-dose screen, 48 h (100 = growth as untreated, 0 = no growth, -100 = all killed)
# Conditions in all cases: 10 µM unless noted
# DU-145 prostate = test system: DU-145 prostate
# K-562 leukemia = test system: K-562 leukemia
# MALME-3M melanoma = test system: MALME-3M melanoma
# MDA-MB-231 breast = test system: MDA-MB-231 breast
# RXF 393 renal = test system: RXF 393 renal
# SF-268 CNS = test system: SF-268 CNS
# SF-295 CNS = test system: SF-295 CNS
# SF-539 CNS = test system: SF-539 CNS
# UACC-257 melanoma = test system: UACC-257 melanoma
# M14 melanoma = test system: M14 melanoma
Compound,growth (DU-145 prostate),growth (K-562 leukemia),growth (MALME-3M melanoma),growth (MDA-MB-231 breast),growth (RXF 393 renal),growth (SF-268 CNS),growth (SF-295 CNS),growth (SF-539 CNS),growth (UACC-257 melanoma),growth (M14 melanoma)
Cc1cc(C(=O)Nc2ncnc3nc[nH]c23)no1,108%,87%,105%,105%,107%,99.7%,99.3%,96.9%,112%,99%
O=C1Nc2c(ccc(Cl)c2Cl)/C1=C/c1ccc(O)cc1,119%,91.9%,108%,88.7%,–,89.1%,87.6%,98.3%,102%,100%
COc1cccc2c1C(=O)c1c(O)c3c(c(O)c1C2=O)C[C@@](O)(C(=O)CO)C[C@@H]3O[C@H]1C[C@H](N)[C@@H](O)[C@H](C)O1,-26.8% (active),1.44% (active),-50.7% (active),1.94% (active),–,-15.4% (active),-16.1% (active),-23.9% (active),-49.3% (active),-47.4% (active)
CNC(=O)Nc1ccc(-c2nc(N3CCOCC3)nc3c2cnn3C2CCOCC2)cc1,9.63% (active),20.1%,-37.6% (active),5.07% (active),-35.3% (active),15.7%,-45% (active),-24.4% (active),-24.9% (active),-12.1% (active)
O=S(=O)(NCCCNc1nccc(-c2c(-c3ccc(F)c(O)c3)nc3sccn23)n1)c1ccc(F)cc1,11.5%,3.41% (active),-14.7% (active),-23.1% (active),–,9.56% (active),-12.1% (active),18.5%,-10% (active),6.75% (active)
O=C(OCc1nc2nc(Cl)nc(N3CCOCC3)c2[nH]1)n1ccnc1,9.47% (active),-7.19% (active),11%,-6.91% (active),–,5.74% (active),95.2%,-19.7% (active),-71% (active),-37.6% (active)
O=C(N/N=C/c1ccc(O)c(O)c1)c1sc2ccccc2c1Cl,108%,95.9%,96.8%,101%,–,77.9%,114%,52.2%,111%,97.7%
c1cnc2nc3c(cc2c1)oc1ccccc13,103%,92.4%,109%,86.3%,–,97.1%,96.7%,93.2%,116%,105%
COc1ccccc1/C=C1\Oc2cc(OCCCN3CCCC3)ccc2C1=O,98%,4.95% (active),96.5%,86.5%,–,90.3%,99.2%,76.4%,109%,100%
CC(=O)c1c[nH]c2ccc(-c3ccnc(Nc4ccc(NC(=O)c5cccc(F)c5)c(CN5CCOCC5)c4)n3)cc12,2.59% (active),4.68% (active),-21.7% (active),-37.5% (active),–,-16.8% (active),-17.2% (active),-56% (active),4.48% (active),-19.4% (active)
CN1CCN(C(=O)OCc2nc3c(N4CCOCC4)nc(-c4ccccc4)nc3n2C)CC1,-83.5% (active),2.72% (active),-93.9% (active),-86.2% (active),–,-50.2% (active),47.9%,-99.6% (active),-49.5% (active),-73.5% (active)
COc1c(Cl)cc(Cl)c2ccc(C=C3C(=O)N(C)C(=O)N(C)C3=O)nc12,108%,100%,107%,107%,–,97.3%,80.3%,98.6%,106%,-15.7% (active)
O=C1NC(=S)NC(=O)C1=Cc1cn(Cc2ccccn2)c2ccccc12,76.8%,26.4%,85.1%,53.3%,–,59.6%,73.6%,60.7%,87.8%,-61.2% (active)
CC(C)[N+](C)(CCOC(COc1ccccc1)COc1ccccc1)C(C)C,106%,53%,105%,98%,–,94.5%,98.9%,100%,78.7%,100%
COc1ccncc1C#Cc1cncc(C(=O)Nc2ccc(CN3CCN(C)CC3)c(C(F)(F)F)c2)c1,35.4%,5.84% (active),-28% (active),9.91% (active),–,39.8%,49.7%,1.56% (active),46.5%,-3.19% (active)
COc1cccc(CCC(=O)c2cc3c(N)c(C(=O)Nc4cccc(Cl)c4C)sc3nc2C)c1,13.8%,7.49% (active),41.3%,16.9%,–,37.3%,2.95% (active),-41.6% (active),65.1%,16.4%
